Reference: PubChem BioAssay (Tox21)
The source made the active and inactive calls. A call without a number means that no potency is given here. Calls come from the whole dose curve; as a rule, active = well fitted curve in the direction sought with a large enough effect in the repeat runs; inconclusive = weak or mixed curves; inactive = flat fitted curve, though single readings scatter.

assay: qHTS assay to test for compound auto fluorescence at 535 nm (green) in HEK293 cells (AID 720680); conditions: green autofluorescence 485/535 nm; series mostly up to 91.3 µM
Text: U.S. Tox21 Program National Center for Advancing Translational Sciences [NCATS] NIH Chemical Genomics Center [NCGC] U.S. Environmental Protection Agency [EPA] National Institutes of Environmental Health Sciences [NIEHS] National Toxicology Program [NTP] U.S. Food and Drug Administration [FDA] Tox21 Assay Overview: Compound auto fluorescence often interferes with screening of the compound library against various biological targets and signaling pathways. Some of these compounds may have fluorophoric properties. Such properties may interfere with the assay outputs resulting in false positives and/or negatives. To decrease such complications and ensure the compound activities are relevant in terms of biological response, the Tox21 10K compound library was screened for auto fluorescence. From the fluorophores used as reporter signals in our screening assays, the auto fluorescence equivalencies of compounds against three fluorophores have been evaluated: Triamterene, Fluorescein and Rose Bengal sodium for blue, green and red fluorescence, respectively. The fluorescence intensities were measured using Excitation/Emission wavelengths at 405/460nm, 485/535nm and 540/590nm for blue, green and red labels, respectively. This assay includes the green fluorescence data.
Tox21 Assay Protocol Summary: 2,000 HEK293 cells in 5 uL of culture medium containing 10% dialyzed FBS per well were dispensed into black wall/clear bottom 1536-well plates using a Multidrop Combi Dispenser (Thermo Scientific). The assay plates were incubated for 4-5 hr at 37C to allow cell attachment to the well bottom, followed by the transfer of 23 nL compound or DMSO vehicle by a pintool work station (Kalypsys, San Diego, CA). After the assay plates were incubated overnight at 37C and 5% CO2, fluorescence intensities in the assay plates were measured by an Envision (PerkinElmer, Shelton, CT) plate reader using three labels for measuring blue, green and red fluorescence at […] 460, 535 and 590nm respectively.

SMILES	Potency	fluorescence, % of fluorescein
CC[N+](CC)(CC)CCOc1ccc(/C=C/c2ccccc2)cc1	inactive	
CC(C)(C)c1csc(-c2cc3cc(OCc4ccccc4CC(=O)O)ccc3o2)n1	inactive	
CCC(=O)OC(=O)CC	inactive	
COc1ccc2cc1Oc1ccc(cc1)C[C@H]1c3c(cc4c(c3Oc3cc5c(cc3OC)CCN(C)[C@@H]5C2)OCO4)CCN1C	inactive	
CCC(C)[O-].CCC(C)[O-].CCOC(=O)/C=C(/C)[O-].[Al+3]	inactive	
Cc1ccc(O)c(O)c1	inactive	
CCC(C)n1ncn(-c2ccc(N3CCN(c4ccc(OC[C@H]5CO[C@](Cn6cncn6)(c6ccc(Cl)cc6Cl)O5)cc4)CC3)cc2)c1=O (stereo not given in full)	inactive	
O=C(O)c1cccc(C(F)(F)F)c1	inactive	
CC1(C)CC(O)CC(C)(C)N1	inactive	
CCC(CC)C(C)CCOC(C)=O (stereo not given)	inactive	
CCCCCCCC/C=C\CCCCCCCCN	inactive	
Cc1cc(=O)oc2cc(O)cc(O)c12	inactive	
CCCNCCC	inactive	
C=Cc1ccccc1C=C	inactive	
CCCC[P+](C)(CCCC)CCCC	inactive	
C=CC(=O)OCCOC(=O)C=C	inactive	
CC(=O)CC(=O)Nc1ccc(S(=O)(=O)O)cc1	inactive	
c1ccc(SSc2ccccc2)cc1	inactive	
COc1cc(C)ccc1O	inactive	
c1ccc(C(O[C@@H]2CCCN(CCc3ccc4c(c3)OCO4)C2)c2ccccc2)cc1	inactive	

SMILES	Potency	fluorescence, % of fluorescein
Nc1ccc(Oc2ccc(Cl)cc2)cc1	inactive	
CN(C)c1ccc(C(=C2C=CC(=[N+](C)C)C=C2)c2ccc(N(C)C)cc2)cc1	inactive	
COC(=O)Nc1nc2ccc(C(=O)c3ccccc3)cc2[nH]1		-0.035% [at 18.6 µM] (inactive)
CCc1ccc(Br)cc1	inactive	
C[Si](Cl)(c1ccccc1)c1ccccc1	inactive	
CCCCC(CC)CN1CN(CC(CC)CCCC)CC(C)(N)C1 (stereo not given)		-0.025% [at 18.6 µM] (inactive)
CC(C)CCCCCOC(=O)CCS	inactive	
CCN(CC)C(=O)c1cc(S(=O)(=O)Cc2ccccc2)c(N2CCC(c3ccccc3)CC2)cc1N(CC)CCN(C)C	inactive	
CCC(=O)C(=O)CC	inactive	
C#CC1(O)CC[C@H]2[C@@H]3CCC4=CCCC[C@@H]4[C@H]3CC[C@@]21C (stereo not given in full)	inactive	
CC(C)OC(=O)C(O)(CC(=O)O)CC(=O)O	inactive	
CC(C)(c1cc(Br)c(OCC(Br)CBr)c(Br)c1)c1cc(Br)c(OCC(Br)CBr)c(Br)c1 (stereo not given)	inactive	
CCOC(=O)c1ccc(C2CCC(NC[C@H](O)COc3ccc(O)c(NS(C)(=O)=O)c3)CC2)cc1 (stereo not given in full)	inactive	
Cc1c(F)c(N2CCNC(C)C2)cc2c1c(=O)c(C(=O)O)cn2C1CC1 (stereo not given)	inactive	
CCCCCC(C)OC(=O)COc1ccc(Cl)c2cccnc12 (stereo not given)	inactive	
Cc1c(C)c2c(c(C)c1OC(=O)c1cccnc1)CC[C@@](C)(CCC[C@H](C)CCC[C@H](C)CCCC(C)C)O2	inactive	
CC(CCc1ccccc1)NCC(O)c1ccc(O)c(C(N)=O)c1 (stereo not given)	inactive	
Sc1nc2ccccc2s1	inactive	
CN1CCCCC1CCN1c2ccccc2Sc2ccc(S(C)=O)cc21 (stereo not given)	inactive	
CN1CCC[C@@H]1CCO[C@](C)(c1ccccc1)c1ccc(Cl)cc1	inactive	
